PubChem BioAssay AID2685 (National Center for Advancing Translational Sciences (NCATS), 2010)
Out of some 320,000 compounds screened, about 2,100 (0.66%) were called active. Not shown: some 53% with an inconclusive outcome. The sample holds actives, similar compounds and a random draw of the others, so the mix is not that of the screen. Calls follow the shape of the dose curve; as a rule, active = well fitted inhibition curve with a large enough effect in the signal ratio, with a control signal flat (not every such curve was filed as active); inconclusive = small, poorly fitted or top-dose-only effect, or effect the other way, or a change in a side signal; inactive = flat fitted curve, though single readings scatter; the % refers to the signal ratio.

Experiment: qHTS Assay for Lipid Storage Modulators in Drosophila S3 Cells;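 as to cell number change: cells counted by Cell Tracker Red CMTPX staining in the red channel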; as to lipid storage change, negative = inhibition: % is scaled to controls: 0 for no effect and ±100 for the full control effect
Conditions: BODIPY lipid droplet fluorescence, 18-24 h, cells fed with added oleic acid; cell number change: measured here: cell count max response; series mostly up to 46.1 µM; lipid storage change, negative = inhibition: at the top concentration
Text: NIH Molecular Libraries Probe Production Centers Network [MLPCN] NIH Chemical Genomics Center [NCGC] MLPCN Grant: 1 R03 MH085686-01 Assay Submitter (PI): Beller, Mathias; Max-Planck-Institut fur Biophysikalische Chemie NCGC Assay Overview: Storing lipids as a reservoir for energy or the anabolism of elementary metabolites is a common feature of probably all cells and is conserved from bacteria to humans. The universal cellular lipid storage organelle is the so-called lipid storage droplet (LD). Although ubiquitous, LDs share a simple structure composed of a hydrophobic core that harbors the storage lipids, which is shielded by a droplet-specific phospholipid monolayer to which proteins are attached. The current model of LD biogenesis involves an incorporation of the lipid core into the membrane leaflets of the endoplasmic reticulum (ER) followed by a subsequent budding-like maturation of a LD, which ultimately pinches off. Once released, LD volume can increase by localized lipogenesis or fusion of existing droplet. Storage lipids are re-mobilized enzymatically by lipase activity. Lipase regulation in the adipocyte is heavily studied and involves multiple components including catecholamine signaling, the LD-associated proteins Perilipin and comparative gene identification (CGI-58) and at least two lipases named hormone sensitive lipase (HSL) and adipocyte triglyceride lipase (ATGL). LD regulation outside of the adipocyte is poorly understood and only few components are known. However, there is an urgent need to learn more about ectopic fat depots as mislocalized storage of lipids, for example in the liver or muscle, is an eminent health problem associated with insulin resistance or the metabolic syndrome. We developed a laser-scanning cytometer assay to enable 1,536-well screening and combined the results of the small molecules screen with an RNAi database based on lipid storage.
Triacsin C (Sigma-Aldrich T-4540), an inhibitor of long-chain fatty acyl CoA synthetase that blocks synthesis of triglycerides, was used as a positive control for lipid under-storage. A total of 23 nL of compound solution of different concentrations were transferred to the assay plates using a Kalypsys pin tool equipped with a 1,536-pin array containing 10-nL slotted pins (FP1S10, 0.457-mm diameter, 50.8 mm long; V&P Scientific). One microliter of oleic acid (400 uM) was added, and the plate was lidded with stainless steel rubber gasket lined lids containing pinholes. […] Fluorescence was detected by excitation of the fluorophores with a 488-nm laser on an Acumen Explorer (TTP Lab Tech). The total intensity in channel 2 (500-530 nm) reflected lipid droplet accumulation. Cells were detected using channel 3 (575-640 nm) with 5-um width and 100-um depth filters. The ratio of the number of objects in PMT channel 2 over the number of objects in PMT channel 3 was also calculated. Percent activity was computed relative to an internal control (100% inhibited lipid droplet deposition due to the presence of 20 uM Triacsin C), which was added to 32 wells/plate.
Potency is read from the fitted curve at half-maximal effect.

| Compound | lipid storage change, negative = inhibition | cell number change [%] | Potency | outcome |
| --- | --- | --- | --- | --- |
| c1ccc(CNc2ccc(CNc3ncn[nH]3)cc2)cc1 | 2.01% (inactive) | 13.8 | – | – |
| COc1ccc(CN2CC(=O)N(c3ccc(C)cc3C)C2=S)cc1OC | -6.97% (inactive) | 8.06 | – | – |
| CCC(=O)NC(=S)Nc1ccc(NC(=O)c2ccc([N+](=O)[O-])cc2Cl)cc1 | -10.6% (inactive) | -6.05 | – | – |
| CCNC(=S)NCc1ccc2[nH]c(C)cc2c1 | -4.35% (inactive) | 15.9 | – | – |
| CC(=O)NCC(=O)NC1CCCc2c1cnn2-c1ccc(C(C)(C)C)cc1 (centres undefined) | – | – | – | inactive |
| C=C(C)Cn1c(CN(C)Cc2ccccc2)nc2c1c(=O)n(C)c(=O)n2C | – | -21.1 | 0.92 µM (active) | – |
| CC(C)C(c1nnnn1C1CCCCC1)N1CCc2ccccc21 (centres undefined) | – | 19.2 | – | inactive |
| Clc1ccc(OCc2nnc3n2CCCCC3)c(Cl)c1 | 4.84% (inactive) | – | – | – |
| COc1ccc(NC(C)=O)cc1S(=O)(=O)NC(Cc1ccccc1)C(=O)NCc1ccccc1C (centres undefined) | – | -19.4 | 1.84 µM (active) | – |
| COCC(C)N1CCC(n2nccc2NC(=O)c2ccc3c(c2)OCO3)CC1 (centres undefined) | 17.5% (inactive) | 11.7 | – | – |
| CC(=O)N/C(=C\c1ccccc1)C(=O)OCC(=O)N(C)C1CCCCC1 | -1.67% (inactive) | 11.6 | – | – |
| COc1cc2[nH]c(=O)n(Cc3ccc(C(=O)NCC4CCCO4)cc3)c(=O)c2cc1OC (centres undefined) | 4.38% (inactive) | 12.5 | – | – |
| COc1ccc(S(=O)(=O)N2CCN(c3nc4ccccc4nc3-n3nc(C)cc3C)CC2)cc1 | – | -0.676 | – | inactive |
| C/C(CCc1ccco1)=N/NC(=O)CCC(=O)Nc1cccc(Cl)c1 | -0.598% (inactive) | 0.649 | – | – |
| O=C(CN1CCN(C(=O)CNC(=O)c2ccc3c(c2)OCO3)CC1)Nc1ccccc1Cl | – | 2.76 | – | inactive |
| Cc1nnc(SCC(=O)N2CCN(S(=O)(=O)c3ccc(Cl)cc3)CC2)n(N)c1=O | 14.5% (inactive) | -9.35 | – | – |
| O=C(CN1CCN(c2ccccn2)CC1)Nc1ccccc1 | – | 6.43 | – | inactive |
| COc1ccc(CC(=O)NC2CCN(Cc3nnnn3C(C)(C)C)CC2)cc1OC | – | -1.5 | 2.59 µM (active) | – |
| COc1cccc(/C=C/C(=O)N2CCN(c3ccccn3)CC2)c1 | 9.27% (inactive) | -5.2 | – | – |
| COc1ccc(C2CC2/C(C)=N/OC(=O)c2cccs2)cc1 (centres undefined) | – | – | – | inactive |
| CC(=O)C(=Nc1ccccc1Cl)NNc1ccc(Cl)cc1 | – | -39.5 | 23.1 µM (active) | – |
| CSc1nsc(SCC(=O)Nc2ccc(OC(C)=O)cc2)n1 | 1.8% [at 9.22 µM] (inactive) | -8.58 | – | – |
| O=S(=O)(NC1=NCCC1)c1ccc(F)cc1 | – | 8.19 | 20.6 µM (active) | – |
| Cc1c(CC(=O)N2CCC(C(N)=O)CC2)c(=O)oc2cc3c(cc12)CCC1(CCCCC1)O3 | – | -23.7 | 13 µM (active) | – |

| Compound | lipid storage change, negative = inhibition | cell number change [%] | Potency | outcome |
| --- | --- | --- | --- | --- |
| CCn1c(=Nc2ccc(N3CCOCC3)cc2)ccc2ccccc21 | – | -184 | 9.2 µM (active) | – |
| C=CCN(c1ccc(C(=O)OC)cc1)S(=O)(=O)c1ccccc1 | – | – | – | inactive |
| Cc1ccccc1-n1ncc2c1CC(C)(C)CC2NC(=O)CCC(F)(F)F (centres undefined) | – | 7.77 | – | inactive |
| CCOC(=O)C1=C(CBr)NC(=O)NC1C (centres undefined) | -10.4% (inactive) | -12.6 | – | – |
| COC(=O)c1cc(C(=O)OCC(=O)NCc2cccs2)cc([N+](=O)[O-])c1 | -3.38% (inactive) | -8.04 | – | – |
| CCc1nnc(NC(=O)CSc2nccn2-c2cccc(C)c2)s1 | 1.38% (inactive) | 0.532 | – | – |
| CC(=O)Nc1ccc(S(=O)(=O)NC(C)c2nc(-c3ccccc3)no2)cc1 (centres undefined) | – | 16.2 | – | inactive |
| CSc1nnc2c(n1)[nH]c1c(C)cccc12 | – | -19.5 | – | inactive |
| CC(C)=CCCC(C)CN(C)CCc1ccccn1 (centres undefined) | – | -0.762 | 18.4 µM (active) | – |
| C[C@H](NC(=O)C1CCN(S(=O)(=O)c2ccccc2)CC1)C(=O)NCc1ccc(F)cc1 | 25.5% (inactive) | – | – | – |
| CCS(=O)(=O)c1ncc(Cl)c(C(=O)Nc2ccc(S(=O)(=O)N3CCC(C)CC3)cc2)n1 | – | -22.6 | 1.3 µM (active) | – |
| CCc1nnc(NS(=O)(=O)c2ccc(NC(=O)c3ccco3)cc2)s1 | -9.02% (inactive) | -17.4 | – | – |
| COc1ccc(CC(=O)NCC(=O)N/N=C/c2c[nH]c3ccccc23)cc1 | 27.6% (inactive) | 14.2 | – | – |
| O=c1oc(-c2cccs2)nc2sc3c(c12)CCCCC3 | -9.97% (inactive) | 7.26 | – | – |
| Cc1csc(NC(=O)CSc2[nH]c(=O)ncc2C)n1 | – | – | – | inactive |
| Nc1ncc(Br)cc1S(=O)(=O)Nc1cc(C(F)(F)F)cc(C(F)(F)F)c1 | – | -15.9 | 0.58 µM (active) | – |
| CCCC(=O)Nc1ccc(C(=O)N/N=C/c2ccc([N+](=O)[O-])o2)cc1 | – | -15.2 | 14.6 µM (active) | – |
| NC1=NC(=O)/C(=C/c2cccs2)S1 | 15.7% (inactive) | -5.63 | – | – |
| O=C(Nc1ccc(N2CCOCC2)cc1)C1CCCN(S(=O)(=O)c2cccc(C(F)(F)F)c2)C1 (centres undefined) | 9.49% (inactive) | 2.4 | – | – |
| O=C(CCSc1ccccc1)Nc1ccccc1Br | -12.8% (inactive) | 3.05 | – | – |
| Cc1ccccc1C(=O)NNC(=O)c1ccoc1C | 13.5% (inactive) | 21.8 | – | – |
| CCOc1ccc(NC(=O)CN2C(=O)C3CCCN3C2=O)cc1 (centres undefined) | – | – | – | inactive |
| CCc1ccc(NC(=O)CSc2nc3ccccc3nc2N2CCCCC2)cc1 | – | 25.4 | 13 µM (active) | – |
| Cc1ccc(NC(=O)C2(c3ccccc3)CCOCC2)cc1 | -0.379% (inactive) | 16.3 | – | – |
